# Experiments:
# FLT4 = conditions: compound concentrations:3nM, 10nM, 30nM, 100nM, 300nM, 1000nM, 3000nM, 30000nM,R2:0.97672359479992199,slope:1.0836870062150401,EC50 Standard Error, by the legend:Standard error of the EC50 estimation as provided by the drc package.
# INCENP = conditions: compound concentrations:3nM, 10nM, 30nM, 100nM, 300nM, 1000nM, 3000nM, 30000nM,R2:0.98280014886482903,slope:1.1847745210473,EC50 Standard Error, by the legend:Standard error of the EC50 estimation as provided by the drc package.
# IRAK4 = conditions: compound concentrations:3nM, 10nM, 30nM, 100nM, 300nM, 1000nM, 3000nM, 30000nM,R2:0.93116388715812703,slope:1.4824347437463801,EC50 Standard Error, by the legend:Standard error of the EC50 estimation as provided by the drc package.
# MAP3K11 = conditions: compound concentrations:3nM, 10nM, 30nM, 100nM, 300nM, 1000nM, 3000nM, 30000nM,R2:0.99429213742215306,slope:0.76505348781975802,EC50 Standard Error, by the legend:Standard error of the EC50 estimation as provided by the drc package.
# MAP4K2 = conditions: compound concentrations:3nM, 10nM, 30nM, 100nM, 300nM, 1000nM, 3000nM, 30000nM,R2:0.97693743702181501,slope:1.5044165115380901,EC50 Standard Error, by the legend:Standard error of the EC50 estimation as provided by the drc package.
# MARK2 = conditions: compound concentrations:3nM, 10nM, 30nM, 100nM, 300nM, 1000nM, 3000nM, 30000nM,R2:0.98471401601648001,slope:1.6013857186590299,EC50 Standard Error, by the legend:Standard error of the EC50 estimation as provided by the drc package.
# MARK3 = conditions: compound concentrations:3nM, 10nM, 30nM, 100nM, 300nM, 1000nM, 3000nM, 30000nM,R2:0.98601648224136496,slope:1.5139039229536799,EC50 Standard Error, by the legend:Standard error of the EC50 estimation as provided by the drc package.
# MARK4 = conditions: compound concentrations:3nM, 10nM, 30nM, 100nM, 300nM, 1000nM, 3000nM, 30000nM,R2:0.98999073963654005,slope:9.1146195696381707,EC50 Standard Error, by the legend:Standard error of the EC50 estimation as provided by the drc package.
# NEK1 = conditions: compound concentrations:3nM, 10nM, 30nM, 100nM, 300nM, 1000nM, 3000nM, 30000nM,R2:0.97961263644427599,slope:0.99029629152452003,EC50 Standard Error, by the legend:Standard error of the EC50 estimation as provided by the drc package.
# NUAK1 = conditions: compound concentrations:3nM, 10nM, 30nM, 100nM, 300nM, 1000nM, 3000nM, 30000nM,R2:0.91267183430565202,slope:2.53834648929845,EC50 Standard Error, by the legend:Standard error of the EC50 estimation as provided by the drc package.
# PAK4 = conditions: compound concentrations:3nM, 10nM, 30nM, 100nM, 300nM, 1000nM, 3000nM, 30000nM,R2:0.99818475591728295,slope:0.99089042450123299,EC50 Standard Error, by the legend:Standard error of the EC50 estimation as provided by the drc package.
# PDPK1;PDPK2P = conditions: compound concentrations:3nM, 10nM, 30nM, 100nM, 300nM, 1000nM, 3000nM, 30000nM,R2:0.91971580292243504,slope:1.29280126727837,EC50 Standard Error, by the legend:Standard error of the EC50 estimation as provided by the drc package.
# PHKG2 = conditions: compound concentrations:3nM, 10nM, 30nM, 100nM, 300nM, 1000nM, 3000nM, 30000nM,R2:0.987331752692992,slope:1.79353666450797,EC50 Standard Error, by the legend:Standard error of the EC50 estimation as provided by the drc package.
# PLK4 = conditions: compound concentrations:3nM, 10nM, 30nM, 100nM, 300nM, 1000nM, 3000nM, 30000nM,R2:0.98129496676024397,slope:1.0145275307596699,EC50 Standard Error, by the legend:Standard error of the EC50 estimation as provided by the drc package.
# PRKD2 = conditions: compound concentrations:3nM, 10nM, 30nM, 100nM, 300nM, 1000nM, 3000nM, 30000nM,R2:0.99348954984815097,slope:2.8520769192550901,EC50 Standard Error, by the legend:Standard error of the EC50 estimation as provided by the drc package.
# PRKD3 = conditions: compound concentrations:3nM, 10nM, 30nM, 100nM, 300nM, 1000nM, 3000nM, 30000nM,R2:0.98624890214185301,slope:1.3007514421669799,EC50 Standard Error, by the legend:Standard error of the EC50 estimation as provided by the drc package.
# Q6ZSR9 = Q6ZSR9 (human, UniProt Q6ZSR9); conditions: compound concentrations:3nM, 10nM, 30nM, 100nM, 300nM, 1000nM, 3000nM, 30000nM,R2:0.98031780619019204,slope:1.5136598557560801,EC50 Standard Error, by the legend:Standard error of the EC50 estimation as provided by the drc package.
# RET = conditions: compound concentrations:3nM, 10nM, 30nM, 100nM, 300nM, 1000nM, 3000nM, 30000nM,R2:0.99332600963227702,slope:0.91132357301438205,EC50 Standard Error, by the legend:Standard error of the EC50 estimation as provided by the drc package.
# SIK2 = conditions: compound concentrations:3nM, 10nM, 30nM, 100nM, 300nM, 1000nM, 3000nM, 30000nM,R2:0.98900734002019797,slope:1.1146515084845601,EC50 Standard Error, by the legend:Standard error of the EC50 estimation as provided by the drc package.
# SLK = conditions: compound concentrations:3nM, 10nM, 30nM, 100nM, 300nM, 1000nM, 3000nM, 30000nM,R2:0.98664495046468503,slope:1.29889224696913,EC50 Standard Error, by the legend:Standard error of the EC50 estimation as provided by the drc package.
# Sequence of Q6ZSR9 (Q6ZSR9 whole entry, looked up): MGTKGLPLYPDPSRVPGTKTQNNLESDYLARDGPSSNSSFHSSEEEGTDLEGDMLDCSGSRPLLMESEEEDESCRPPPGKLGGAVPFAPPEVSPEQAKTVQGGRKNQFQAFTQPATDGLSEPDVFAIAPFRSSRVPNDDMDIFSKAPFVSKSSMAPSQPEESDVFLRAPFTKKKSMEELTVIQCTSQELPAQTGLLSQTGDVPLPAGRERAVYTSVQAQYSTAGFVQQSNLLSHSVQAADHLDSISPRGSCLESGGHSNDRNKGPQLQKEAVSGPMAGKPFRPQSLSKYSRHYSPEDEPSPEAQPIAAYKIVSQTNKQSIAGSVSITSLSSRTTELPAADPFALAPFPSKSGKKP
substance,measurement,setting,value
TAK659,EC50,FLT4,564 nM
same,Kd,FLT4; read-out: apparent Kd,308 nM
same,EC50,INCENP,150 nM
same,Kd,INCENP; read-out: apparent Kd,150 nM
same,EC50,IRAK4,718 nM
same,Kd,IRAK4; read-out: apparent Kd,675 nM
same,EC50,MAP3K11,9090 nM
same,Kd,MAP3K11; read-out: apparent Kd,7190 nM
same,EC50,MAP4K2,595 nM
same,Kd,MAP4K2; read-out: apparent Kd,459 nM
same,EC50,MARK2,837 nM
same,Kd,MARK2; read-out: apparent Kd,762 nM
same,EC50,MARK3,680 nM
same,Kd,MARK3; read-out: apparent Kd,670 nM
same,EC50,MARK4,1050 nM
same,Kd,MARK4; read-out: apparent Kd,1050 nM
same,EC50,NEK1,589 nM
same,Kd,NEK1; read-out: apparent Kd,529 nM
same,EC50,NUAK1,1020 nM
same,Kd,NUAK1; read-out: apparent Kd,312 nM
same,EC50,PAK4,336 nM
same,Kd,PAK4; read-out: apparent Kd,276 nM
same,EC50,PDPK1;PDPK2P,639 nM
same,Kd,PDPK1;PDPK2P; read-out: apparent Kd,639 nM
same,EC50,PHKG2,201 nM
same,Kd,PHKG2; read-out: apparent Kd,201 nM
same,EC50,PLK4,148 nM
same,Kd,PLK4; read-out: apparent Kd,77.2 nM
same,EC50,PRKD2,1010 nM
same,Kd,PRKD2; read-out: apparent Kd,895 nM
same,EC50,PRKD3,1410 nM
same,Kd,PRKD3; read-out: apparent Kd,1180 nM
same,EC50,Q6ZSR9,566 nM
same,Kd,Q6ZSR9; read-out: apparent Kd,493 nM
same,EC50,RET,22.7 nM
same,Kd,RET; read-out: apparent Kd,12.1 nM
same,EC50,SIK2,260 nM
same,Kd,SIK2; read-out: apparent Kd,140 nM
same,EC50,SLK,516 nM
same,Kd,SLK; read-out: apparent Kd,516 nM
